The values below come from PubChem BioAssay (NCI).

About 83,000 compounds went through this panel and 20% of them were active in at least one assay; those are over-represented in the sample as a whole.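 Results are percent growth after 48 hours of single-concentration exposure. 100 means growth as in untreated cells, lower positive values show inhibition; negative values down to -100 show cell death.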 A number with no mark means an inactive call. The source made the active and inactive calls. Rule for the calls: active = growth percent below 10; inactive = the rest.

Common to all, as to assay: NCI-60 one-dose screen, 48 h (100 = growth as untreated, 0 = no growth, -100 = all killed)
One test concerns SK-MEL-2 melanoma. To be noted: 10 µM unless noted.
Another test has as its system EKVX NSCLC. Particulars: 10 µM unless noted.
The next test has as its system SN12C renal. Particulars: 10 µM unless noted.
The subject of a further test is UO-31 renal. Particulars: 10 µM unless noted.
Another test deals with TK-10 renal. To be noted: 10 µM unless noted.
The next test relates to ACHN renal. To be noted: 10 µM unless noted.
The test system of another test is CAKI-1 renal. Particulars: 10 µM.
A further test has as its system CCRF-CEM leukemia. To be noted: 10 µM unless noted.
A further test deals with MOLT-4 leukemia. Particulars: 10 µM unless noted.
The next test has as its system SR leukemia. Particulars: 10 µM unless noted.
A further test relates to RPMI-8226 leukemia. Particulars: 10 µM unless noted.
Another test deals with OVCAR-8 ovarian. Particulars: 10 µM unless noted.
The subject of a further test is OVCAR-5 ovarian. Particulars: 10 µM unless noted.
The test system of a further test is OVCAR-4 ovarian. Particulars: 10 µM unless noted.
A further test has as its system SK-OV-3 ovarian. Particulars: 10 µM unless noted.
Another test has as its system IGROV1 ovarian. To be noted: 10 µM unless noted.
Another test deals with OVCAR-3 ovarian. Particulars: 10 µM unless noted.
The next test has as its system HS 578T breast. To be noted: 10 µM unless noted.
The next test relates to NCI/ADR-RES ovarian. To be noted: 10 µM unless noted.

Regarding `CN1CCN(c2ccc3c(c2)nc(NNC(=O)c2ccncn2)c2cccn23)CC1`, the growth in the test with SK-MEL-2 melanoma is 31.5%; in the test on EKVX NSCLC it was 22.4%; in the test on SN12C renal, 29.1%; with UO-31 renal, 13%; in the test with TK-10 renal, 43.1%; with ACHN renal it was 12.5%. Further, the growth with CAKI-1 renal was 6.41% (active); with CCRF-CEM leukemia it was 15.3%; in the test with MOLT-4 leukemia, 10.4%; with SR leukemia it was 14.9%; with RPMI-8226 leukemia, 24.5%; with OVCAR-8 ovarian, 21.8%. For the same compound, the growth in the test on OVCAR-5 ovarian was 54%; in the test on OVCAR-4 ovarian, 36.4%; in the test with SK-OV-3 ovarian, 25%; in the test with IGROV1 ovarian, 22.4%; in the test on OVCAR-3 ovarian it was 38%; in the test with HS 578T breast it was 71.3%. Further, the growth in the test on NCI/ADR-RES ovarian was 18.8%.

With `COc1ccc(/C=C/C(=O)c2nnn(-c3ccc(C(=O)O)cc3)c2C)cc1OC`, the growth in the test with SK-MEL-2 melanoma was 101%; in the test on EKVX NSCLC, 93.9%; in the test with SN12C renal it was 92.2%; in the test on UO-31 renal, 79.3%; in the test on TK-10 renal, 113%; with ACHN renal, 91.4%. Moreover, the growth in the test with CAKI-1 renal is 95.9%; with CCRF-CEM leukemia, 87.7%; in the test with MOLT-4 leukemia, 97.7%; in the test on SR leukemia, 95.4%; in the test with RPMI-8226 leukemia it was 99.4%; in the test on OVCAR-8 ovarian it was 102%. Also, the growth in the test on OVCAR-5 ovarian is 97.8%; in the test on OVCAR-4 ovarian, 107%; in the test with SK-OV-3 ovarian, 112%; with IGROV1 ovarian, 96.1%; with OVCAR-3 ovarian, 117%; in the test with HS 578T breast it was 102%. Further, in the test with NCI/ADR-RES ovarian, the growth is 106%.

As to `COc1ccc(-c2cc(-c3ccc(Cl)cc3)nc3nc(N)nn23)cc1`, the growth is 103% in the test on SK-MEL-2 melanoma; 99.3% with EKVX NSCLC; 97.6% in the test on SN12C renal; 81% in the test on UO-31 renal; 93.2% in the test on TK-10 renal; 96.3% with ACHN renal. The growth is 83.7% in the test with CAKI-1 renal; 95% with CCRF-CEM leukemia; 89% in the test on MOLT-4 leukemia; 93.6% with SR leukemia; 108% in the test with RPMI-8226 leukemia; 99.1% in the test with OVCAR-8 ovarian. The growth in the test on OVCAR-5 ovarian is 101%; in the test with OVCAR-4 ovarian it was 102%; with SK-OV-3 ovarian it was 119%; in the test on IGROV1 ovarian, 98.2%; with OVCAR-3 ovarian, 110%; in the test on HS 578T breast, 109%. Further, the growth in the test with NCI/ADR-RES ovarian was 102%.

For `Cn1cc(-c2nnc(N)nc2-c2cn(C)c3ccc(F)cc23)c2cc(F)ccc21`, the growth was 97% in the test on SK-MEL-2 melanoma; 101% with EKVX NSCLC; 89.2% in the test on SN12C renal; 82.6% with UO-31 renal; 91.4% in the test on TK-10 renal; 100% in the test on ACHN renal. Besides, the growth was 79.7% with CAKI-1 renal; 100% with CCRF-CEM leukemia; 79.1% in the test with MOLT-4 leukemia; 85.6% with SR leukemia; 106% with RPMI-8226 leukemia; 89.6% in the test on OVCAR-8 ovarian. The growth is 103% with OVCAR-5 ovarian; 97.4% in the test with OVCAR-4 ovarian; 112% in the test on SK-OV-3 ovarian; 101% in the test on IGROV1 ovarian; 103% in the test on OVCAR-3 ovarian; 90.8% in the test on HS 578T breast. Also, the growth in the test with NCI/ADR-RES ovarian was 99.8%.

Regarding `COc1cc(/C=C/C(=O)c2ccc(NC(=O)COc3cccc4cccnc34)cc2)cc(OC)c1OC`, the growth with SK-MEL-2 melanoma is 96.5%; with EKVX NSCLC it was 82%; in the test with SN12C renal, 75.4%; in the test on UO-31 renal, 67.7%; in the test with TK-10 renal it was 147%; in the test with ACHN renal, 80.2%. Moreover, the growth was 84.8% in the test on CAKI-1 renal; 26.5% with CCRF-CEM leukemia; 41% with MOLT-4 leukemia; 11.4% in the test on SR leukemia; 12.9% in the test with RPMI-8226 leukemia; 79.7% in the test on OVCAR-8 ovarian. Besides, the growth in the test with OVCAR-5 ovarian was 128%; in the test on OVCAR-4 ovarian, 84.3%; in the test on SK-OV-3 ovarian it was 118%; in the test with IGROV1 ovarian, 69.4%; with OVCAR-3 ovarian it was 47.9%; with HS 578T breast, 93.8%. Moreover, the growth in the test on NCI/ADR-RES ovarian was 71.7%.

As for `COC[C@]12CC[C@@H](C)[C@H](C)[C@H]1C1=CC[C@@H]3[C@@]4(C)CCCNC(C)(C)[C@@H]4CC[C@@]3(C)[C@]1(C)CC2`, the growth was 58.5% in the test on SK-MEL-2 melanoma; 57.8% in the test on EKVX NSCLC; 23.2% in the test with SN12C renal; 60.2% in the test on UO-31 renal; 61.9% in the test on TK-10 renal; 30.7% with ACHN renal. The growth is 35% with CAKI-1 renal; 17% in the test with CCRF-CEM leukemia; 5.72% (active) in the test with MOLT-4 leukemia; -3.33% (active) in the test with SR leukemia; 2.86% (active) with RPMI-8226 leukemia; 62.4% in the test with OVCAR-8 ovarian. In addition, the growth with OVCAR-5 ovarian was 61.6%; in the test on OVCAR-4 ovarian it was 38%; with SK-OV-3 ovarian it was 85.4%; in the test with IGROV1 ovarian, 30.2%; in the test with OVCAR-3 ovarian it was 41.4%; in the test on HS 578T breast it was 74.3%. For the same compound, the growth with NCI/ADR-RES ovarian was 44.3%.

As for `CC1(C)CC[C@]2(C(=O)O)CC[C@]3(C)C(=CCC4[C@@]5(C)C[C@@H](O)[C@@H]6OC(c7ccccc7O)OC[C@@]6(C)C5CC[C@]43C)C2C1` (some centres not stated), the growth in the test on SK-MEL-2 melanoma is 85.7%; with EKVX NSCLC it was 39.9%; in the test on SN12C renal, 60.1%; in the test on UO-31 renal it was 54.8%; in the test on TK-10 renal, 52.2%; in the test with ACHN renal it was 25.3%. For the same compound, the growth was 73.5% with CAKI-1 renal; 46.8% with CCRF-CEM leukemia; 39.2% in the test with MOLT-4 leukemia; 53.3% in the test with SR leukemia; 55.4% with RPMI-8226 leukemia; 53.1% in the test with OVCAR-8 ovarian. For the same compound, the growth is 103% in the test on OVCAR-5 ovarian; 63.6% in the test with OVCAR-4 ovarian; 80% with SK-OV-3 ovarian; 57.2% in the test on IGROV1 ovarian; 47.4% with OVCAR-3 ovarian; 80.6% with HS 578T breast. Further, in the test on NCI/ADR-RES ovarian, the growth was 34.6%.

Consider `CCOC(=O)c1c(NCC(=O)Nc2cccc(Cl)c2)sc2c1CCCC2`, for which the growth is 93.5% in the test with SK-MEL-2 melanoma; 89.9% with EKVX NSCLC; 73% with SN12C renal; 76.4% in the test on UO-31 renal; 146% in the test with TK-10 renal; 88.7% with ACHN renal. The growth with CAKI-1 renal was 68.4%; in the test on CCRF-CEM leukemia, 58%; in the test with MOLT-4 leukemia it was 47.2%; in the test with SR leukemia, 69.4%; in the test on RPMI-8226 leukemia, 78.6%; with OVCAR-8 ovarian, 87.7%. Moreover, the growth is 94.5% with OVCAR-5 ovarian; 80.3% with OVCAR-4 ovarian; 84.2% in the test on SK-OV-3 ovarian; 50.6% in the test with IGROV1 ovarian; 82.8% in the test with OVCAR-3 ovarian; 77.4% with HS 578T breast. Moreover, the growth in the test on NCI/ADR-RES ovarian is 81.6%.
